Laboratory results as given in the supplement of paper PMC12669032.

Key:
Assay in all cases: growth AUC relative to DMSO control (median of replicates) (fraction); higher = more growth (less inhibition), active = hit call of the paper
Details in all cases: 20 µM; 24 h;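 active = AUC reduced over 20% with Padj below 0.05 in at least 2 of 3 replicates; inactive = otherwise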
[1] = test system: Akkermansia muciniphila
Outline: (§1)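 Area under the growth curve was normalised to the plate median of solvent-only wells, or to row and column medians on the industrial chemical plate. Growth curves came from anaerobic gut bacterial monocultures in mGAM at 37 °C, seeded at OD600 0.05 with 20 µM compound (1% DMSO), and read at OD600 hourly for 24 h with the minimum OD set to 0. The value is the median of three biological replicates grown on separate days.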

[2] = test system: Bacteroides caccae
Outline: as §1

[3] = test system: Bacteroides clarus
Outline: as §1

[4] = test system: Bacteroides dorei
Outline: as §1

[5] = test system: Bacteroides stercoris
Outline: as §1

[6] = test system: Bacteroides thetaiotaomicron
Outline: as §1

[7] = test system: Bacteroides uniformis
Outline: as §1

[8] = test system: Bifidobacterium longum subsp. longum
Outline: as §1

[9] = test system: Clostridium difficile
Outline: as §1

[10] = test system: Collinsella aerofaciens
Outline: as §1

Measured: growth AUC

Clc1nc(Cl)nc(Nc2ccccc2Cl)n1
inactive: [1] 1.04 | [2] 1.02 | [3] 0.962 | [4] 1.02 | [5] 1.07 | [6] 0.995 | [7] 0.997 | [8] 1.01 | [9] 1.03 | [10] 1.01

O=[N+]([O-])c1cc(Cl)ccc1Cl
inactive: [1] 1.04 | [2] 0.998 | [3] 0.977 | [4] 0.986 | [5] 1.03 | [6] 0.989 | [7] 1.02 | [8] 1.01 | [9] 0.995 | [10] 0.964

ClC(Cl)=C(c1ccc(Cl)cc1)c1ccc(Cl)cc1
inactive: [1] 1.1 | [2] 0.933 | [3] 0.961 | [4] 0.953 | [5] 1.18 | [6] 0.956 | [7] 1.01 | [8] 1.05 | [9] 0.969 | [10] 0.842

COc1cc(OC)nc(Sc2cccc(Cl)c2C(=O)O)n1
inactive: [1] 1.28 | [2] 1.01 | [3] 0.98 | [4] 0.959 | [5] 0.977 | [6] 1.02 | [7] 0.986 | [8] 1 | [9] 1.01 | [10] 0.964

O=C1C(Cl)=C(Cl)C(=O)c2ccccc21
inactive: [1] 0.907 | [2] 0.987 | [3] 0.987 | [4] 0.958 | [5] 0.962 | [6] 0.996 | [7] 0.986 | [8] 0.904 | [9] 0.912 | [10] 0.988

CCOP(=S)(OCC)Oc1cnc2ccccc2n1
inactive: [1] 0.881 | [2] 0.925 | [3] 0.94 | [4] 0.993 | [5] 0.934 | [6] 0.895 | [7] 0.867 | [8] 0.987 | [9] 0.988 | [10] 0.992

Clc1cc(Cl)nc(-c2ccccc2)n1
inactive: [1] 1.12 | [2] 0.877 | [3] 0.99 | [4] 0.995 | [5] 1 | [6] 0.971 | [7] 0.956 | [8] 1.09 | [9] 0.956 | [10] 0.927

Fc1ccc(Oc2ccnc3cc(Cl)cc(Cl)c23)cc1
inactive: [1] 0.94 | [2] 0.899 | [3] 0.918 | [4] 1.05 | [5] 0.806 | [6] 0.887 | [7] 0.875 | [8] 0.905 | [9] 1.08 | [10] 0.967

O=C1C=C(N(Cc2ccc(Cl)nc2)CC(F)F)CO1
inactive: [1] 0.98 | [2] 0.991 | [3] 0.991 | [4] 0.977 | [5] 1.25 | [6] 1.01 | [7] 0.997 | [8] 1.01 | [9] 0.978 | [10] 0.994

COC(=O)c1ccccc1S(=O)(=O)NC(=O)Nc1nc(C)nc(OC)n1
inactive: [1] 1.1 | [2] 1.02 | [3] 0.982 | [4] 1.01 | [5] 0.849 | [6] 0.995 | [7] 1.03 | [8] 1 | [9] 1.01 | [10] 0.957

CCOc1nc(NC)nc(NC(=O)NS(=O)(=O)c2ccccc2C(=O)OC)n1
inactive: [1] 0.947 | [2] 1.01 | [3] 1.01 | [4] 1.02 | [5] 0.97 | [6] 0.988 | [7] 0.998 | [8] 0.967 | [9] 0.979 | [10] 0.992

ClC1=C(Cl)C(Cl)(C2(Cl)C(Cl)=C(Cl)C(Cl)=C2Cl)C(Cl)=C1Cl
inactive: [1] 1.27 | [2] 0.926 | [3] 0.93 | [4] 0.895 | [5] 0.809 | [6] 0.856 | [7] 0.875 | [8] 0.94 | [9] 1 | [10] 0.823

COP(N)(=S)Oc1ccccc1C(=O)OC(C)C (stereo not given)
inactive: [1] 1.19 | [2] 1.02 | [3] 0.981 | [4] 0.893 | [5] 0.979 | [6] 0.998 | [7] 0.999 | [8] 1.03 | [9] 0.993 | [10] 0.993

N#Cc1c[nH]cc1-c1cccc(Cl)c1Cl
inactive: [1] 0.905 | [2] 0.819 | [3] 0.9 | [4] 0.871 | [5] 0.884 | [6] 0.835 | [7] 0.816 | [8] 1.09 | [9] 0.901 | [10] 0.935

CCCCc1c(C)nc(NCC)nc1OS(=O)(=O)N(C)C
inactive: [1] 1.07 | [2] 1.01 | [3] 0.967 | [4] 0.909 | [5] 0.895 | [6] 0.944 | [7] 0.901 | [8] 0.996 | [9] 1.01 | [10] 0.977

CCOC(=O)CCN(Cc1ccccc1)SN(C)C(=O)O/N=C(/C)SC
inactive: [1] 0.948 | [2] 0.993 | [3] 0.979 | [4] 1.04 | [5] 1.09 | [6] 0.991 | [7] 1.09 | [8] 1.03 | [9] 1.01 | [10] 1.02

CO/C=C(/C(=O)OC)c1ccccc1COc1cccc(C(F)(F)F)n1
inactive: [1] 0.949 | [2] 0.984 | [3] 0.945 | [4] 0.995 | [5] 0.91 | [6] 0.936 | [7] 0.927 | [8] 0.983 | [9] 1.01 | [10] 0.978

CC(C)OC(=O)C(C(=O)OC(C)C)=C1SCCS1
inactive: [1] 1.07 | [2] 0.993 | [3] 1.01 | [4] 0.995 | [5] 0.955 | [6] 0.974 | [7] 1.01 | [8] 1.04 | [9] 1.02 | [10] 0.984

C[N+](C)(C)CCCl.[Cl-]
inactive: [1] 1.06 | [2] 1.01 | [3] 1.03 | [4] 0.983 | [5] 1.08 | [6] 1.02 | [7] 1.01 | [8] 0.997 | [9] 1 | [10] 1.02

CNC(=O)O/N=C(\C)C(C)S(C)=O (stereo not given)
inactive: [1] 0.963 | [2] 0.997 | [3] 0.976 | [4] 0.996 | [5] 1 | [6] 0.983 | [7] 0.997 | [8] 0.996 | [9] 1 | [10] 0.995

c1ccc2c(c1)cc1ccc3cccc4ccc2c1c34
inactive: [1] 1.01 | [2] 0.957 | [3] 0.94 | [4] 0.956 | [5] 0.978 | [6] 1 | [7] 0.957 | [8] 1.09 | [9] 0.983 | [10] 1.03
